High-throughput results deposited in PubChem BioAssay by several laboratories.
VLA-4 inh – inhibition in a human VLA-4 binding assay; AID 2557; VLA-4 expressing cells, ligand binding flow cytometry; 0.2% of 330,000 active; inhibition, % (about 7 µM as worked out from the volumes in the protocol); P13612; in the data active = inhibition above about 50%
Efflux pump mplx – blocks antifungal efflux pumps in multiplex yeast assay. S. cerevisiae Candida pump triplex, Nile Red efflux. inhibition, % at 10 µM. AID 485275. 0.44% of 330,000 active;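 active = plate passing quality check with inhibition over a set limit, or well fluorescence over plate mean plus 4 SD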;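 note: Nile Red retained in pooled yeast measured as flow cytometry median fluorescence; higher means more Nile Red kept so more efflux inhibition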
Bfl-1 A1 inh – inhibitors of the anti-apoptotic protein A1, read as caspase activation; MEF A1-2A-BIM cells, Caspase-Glo 3/7 luminescence, 3 h; percent of clofoctol response, vehicle zero; caspase activation, % (no concentration beside the values); 0.066% of 330,000 active;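 active = over half of replicate activation scores above 10%, or exactly half above 10 with the replicate mean above 10; inconclusive = replicate mean below 10 yet half the replicates above 10; inactive = over half of replicates below 10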
Mot1-301 SUMO – blocks SUMOylation pathway, rescuing yeast Mot1-301 growth | 1% of 320,000 active | growth rescue, % at 18.8 µM | AID 2716 | S. cerevisiae Mot1-301 growth rescue, ATP luminescence, 38.5C; percent above DMSO median, 100 means doubled;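 active = every valid replicate shows activation above 250% relative to neutral control wells; inactive = the rest, any valid replicate at or below 250%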
AHR act – human AHR activation; P35869; AHR-responsive luciferase reporter cells, luminescence; activation, % at 5 µM; 2.5% of 320,000 active; AID 2796; in the data active = activation above about 47%
Target sequence (P35869 whole entry, looked up): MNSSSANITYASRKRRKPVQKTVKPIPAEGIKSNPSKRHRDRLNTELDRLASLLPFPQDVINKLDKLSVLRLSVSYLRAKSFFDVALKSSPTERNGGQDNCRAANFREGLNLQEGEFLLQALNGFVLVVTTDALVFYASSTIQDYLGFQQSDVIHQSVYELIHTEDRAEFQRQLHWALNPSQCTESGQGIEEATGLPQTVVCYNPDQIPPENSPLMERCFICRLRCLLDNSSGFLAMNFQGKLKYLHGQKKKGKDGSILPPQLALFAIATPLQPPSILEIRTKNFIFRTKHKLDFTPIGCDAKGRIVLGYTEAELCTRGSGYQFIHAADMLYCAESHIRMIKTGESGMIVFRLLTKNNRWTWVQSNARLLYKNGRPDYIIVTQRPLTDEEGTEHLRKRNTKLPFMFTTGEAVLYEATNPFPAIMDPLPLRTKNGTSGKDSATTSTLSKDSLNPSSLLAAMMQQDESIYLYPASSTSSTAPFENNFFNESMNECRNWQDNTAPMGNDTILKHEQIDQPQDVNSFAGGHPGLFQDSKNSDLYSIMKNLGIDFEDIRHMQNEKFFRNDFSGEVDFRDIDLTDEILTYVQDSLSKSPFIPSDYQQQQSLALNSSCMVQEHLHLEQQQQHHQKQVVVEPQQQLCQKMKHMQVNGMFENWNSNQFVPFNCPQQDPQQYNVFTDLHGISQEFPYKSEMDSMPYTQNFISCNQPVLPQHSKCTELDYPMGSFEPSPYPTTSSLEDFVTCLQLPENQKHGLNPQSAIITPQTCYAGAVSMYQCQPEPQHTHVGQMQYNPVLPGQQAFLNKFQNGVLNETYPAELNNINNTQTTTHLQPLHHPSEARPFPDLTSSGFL
ALR H2O2 inh – blocks human ALR sulfhydryl oxidase activity; purified ALR, DTT oxidation, H2O2 HRP-luminol luminescence; AID 485317; inhibition, % (test concentration not listed); 3.8% of 290,000 active; P55789;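 active = mean replicate inhibition above about 79%, with every replicate also reaching it, limit read from the data; inconclusive = only one of the two criteria met; inactive = mean below limit and not every replicate reaching it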
Numbers stand for hits. Rows were chosen to be rich in hits. Some 7.2% of all compounds tested hit in one or more screens of this group.

Results for COc1ccc(NC(=O)CSCC(=O)Nc2ccccc2N2CCCC2)cc1 ?
VLA-4 inh: inactive; Efflux pump mplx: inactive; Bfl-1 A1 inh: inactive; Mot1-301 SUMO: inactive; AHR act: inactive; ALR H2O2 inh: 99

Results for COc1ccc(N2CCN(C(=O)C(NC(=O)c3c(F)cccc3F)C(C)C)CC2)cc1 (stereo not given) ?
VLA-4 inh: inactive; Efflux pump mplx: inactive; Mot1-301 SUMO: inactive; AHR act: inactive; ALR H2O2 inh: inactive

How did O=C(O)CNC(=O)/C=C/c1ccc(Cl)cc1Cl do in these assays?
VLA-4 inh: inactive; Efflux pump mplx: inactive; Bfl-1 A1 inh: inactive; Mot1-301 SUMO: inactive; AHR act: inactive; ALR H2O2 inh: inactive

How did Cc1ccc(S(=O)(=O)/N=C2/NC(=O)/C(=C\c3ccccc3)S2)cc1 do in these assays?
VLA-4 inh: inactive; Efflux pump mplx: inactive; Bfl-1 A1 inh: inactive; Mot1-301 SUMO: inactive; AHR act: inactive; ALR H2O2 inh: 99

What do the screens show for `C=CCC[C@@H](Cc1ccc(F)cc1)C(=O)OC[C@@H](Cc1c[nH]c2ccccc12)NC(=O)[C@H](CC=C)CC(=O)N[C@H](CO)Cc1ccccc1`?
VLA-4 inh: inactive; Efflux pump mplx: inactive; Bfl-1 A1 inh: inactive; Mot1-301 SUMO: inactive; AHR act: inactive; ALR H2O2 inh: inactive

Results for CCn1nc(NC(=O)CC(C)C)c2cc3cccc(C)c3nc21 ?
VLA-4 inh: inactive; Efflux pump mplx: inactive; Bfl-1 A1 inh: inactive; Mot1-301 SUMO: inactive; AHR act: inactive; ALR H2O2 inh: inactive

How did CCOc1ccc(NC(=O)CN(C)C(=O)c2ccccc2OCc2c(C)noc2C)cc1OCC do in these assays?
VLA-4 inh: inactive; Efflux pump mplx: inactive; Bfl-1 A1 inh: inactive; Mot1-301 SUMO: inactive; AHR act: inactive; ALR H2O2 inh: inactive

Results for COC(=O)[C@]1(Cc2ccccc2)N[C@H](CN(C)C(=O)C2CCCCC2)[C@@H]2C(=O)N(Cc3ccccc3)C(=O)[C@@H]21 ?
VLA-4 inh: inactive; Efflux pump mplx: inactive; AHR act: inactive

What do the screens show for `Cc1nn(-c2ccccc2)nc1C(=O)Nc1ccc2[nH]ncc2c1`?
VLA-4 inh: inactive; Efflux pump mplx: inactive; Bfl-1 A1 inh: inactive; Mot1-301 SUMO: inactive; AHR act: 52; ALR H2O2 inh: inactive

Results for O=C(CN(C(=O)c1csnn1)c1cccc(Cl)c1)NCCc1ccccc1 ?
VLA-4 inh: inactive; Efflux pump mplx: inactive; Bfl-1 A1 inh: inactive; Mot1-301 SUMO: inactive; AHR act: inactive; ALR H2O2 inh: inactive

Results for CCn1cc(CN(C)C(=O)/C=C/c2ccc([N+](=O)[O-])cc2)c(C)n1 ?
VLA-4 inh: inactive; Efflux pump mplx: inactive; Bfl-1 A1 inh: inactive; Mot1-301 SUMO: inactive; AHR act: inactive; ALR H2O2 inh: inactive

What do the screens show for `Cc1cc(=O)[nH]c(N/N=C/c2c[nH]c3ccccc23)n1`?
VLA-4 inh: inactive; Efflux pump mplx: inactive; Bfl-1 A1 inh: inactive; Mot1-301 SUMO: inactive; AHR act: inactive; ALR H2O2 inh: 92

What do the screens show for `O=C1NC(=O)/C(=C\c2ccc(Sc3ccc(Cl)cc3)o2)N1`?
VLA-4 inh: inactive; Efflux pump mplx: inactive; Bfl-1 A1 inh: inactive; Mot1-301 SUMO: inactive; AHR act: inactive; ALR H2O2 inh: 90.4

What do the screens show for `COCc1nnc(NC(=O)c2ccc(S(=O)(=O)N(CC(C)C)CC(C)C)cc2)o1`?
VLA-4 inh: inactive; Efflux pump mplx: inactive; Bfl-1 A1 inh: inactive; Mot1-301 SUMO: inactive; AHR act: inactive; ALR H2O2 inh: 95

What do the screens show for `COc1ccc(CCNC(=O)CSc2nnc(-c3ccccc3)o2)cc1OC`?
VLA-4 inh: inactive; Efflux pump mplx: inactive; Bfl-1 A1 inh: inactive; Mot1-301 SUMO: inactive; AHR act: inactive; ALR H2O2 inh: inactive

How did Cc1cc(C)n2ncc(C(=O)Nc3ccc4c(c3)OCO4)c2n1 do in these assays?
VLA-4 inh: inactive; Efflux pump mplx: inactive; Bfl-1 A1 inh: inactive; Mot1-301 SUMO: inactive; AHR act: 73; ALR H2O2 inh: inactive

Results for Cc1ccc(NC(=O)CN2C(=O)N/C(=C/c3ccc(N4CCOCC4)cc3)C2=O)cc1 ?
VLA-4 inh: inactive; Efflux pump mplx: inactive; Bfl-1 A1 inh: inactive; Mot1-301 SUMO: inactive; AHR act: 58.0; ALR H2O2 inh: inactive

Results for CC(C)Cc1nnc(NC(=O)CCC(=O)N2CCN(c3ccccn3)CC2)s1 ?
VLA-4 inh: inactive; Efflux pump mplx: inactive; Bfl-1 A1 inh: inactive; Mot1-301 SUMO: inactive; AHR act: inactive; ALR H2O2 inh: inactive

What do the screens show for `COc1ccc(-n2nnc3c(SCC(=O)NCc4ccco4)ncnc32)cc1`?
VLA-4 inh: inactive; Efflux pump mplx: inactive; Bfl-1 A1 inh: inactive; Mot1-301 SUMO: inactive; AHR act: inactive

How did COc1ccc(OC)c2c(C)cc(N3CCCN(C)CC3)nc12 do in these assays?
VLA-4 inh: inactive; Efflux pump mplx: inactive; Bfl-1 A1 inh: inactive; Mot1-301 SUMO: inactive; AHR act: inactive; ALR H2O2 inh: 97.5

What do the screens show for `O=C1CCc2cc(S(=O)(=O)N3CCC(C(=O)NCc4ccccn4)CC3)ccc2N1`?
VLA-4 inh: inactive; Efflux pump mplx: inactive; Bfl-1 A1 inh: inactive; Mot1-301 SUMO: inactive; AHR act: inactive; ALR H2O2 inh: inactive

How did COc1cc(O)c(C(CCN2CCCCC2)c2ccc(N(C)C)cc2)c(OC)c1 (stereo not given) do in these assays?
VLA-4 inh: inactive; Efflux pump mplx: inactive; Bfl-1 A1 inh: inactive; Mot1-301 SUMO: inactive; AHR act: inactive; ALR H2O2 inh: 98

How did COc1cc(/C=C2/C(=O)ON=C2C)cc(Cl)c1O do in these assays?
VLA-4 inh: inactive; Efflux pump mplx: inactive; Bfl-1 A1 inh: inactive; Mot1-301 SUMO: inactive; AHR act: inactive; ALR H2O2 inh: 91

Results for O=C(c1ccccc1)c1cccn1CC(=O)N1CCN(c2ccccc2)CC1 ?
VLA-4 inh: inactive; Efflux pump mplx: inactive; Bfl-1 A1 inh: inactive; Mot1-301 SUMO: inactive; AHR act: inactive; ALR H2O2 inh: 96.8

Results for COCCCNC(=S)N(CCCO)Cc1cc2cc3c(cc2[nH]c1=O)OCO3 ?
VLA-4 inh: inactive; Efflux pump mplx: inactive; Bfl-1 A1 inh: inactive; Mot1-301 SUMO: inactive; AHR act: inactive; ALR H2O2 inh: inactive

What do the screens show for `CCN(CC)CCCNC(=O)CCC(=O)Nc1ccc2nc(N3CCC(C)CC3)cc(C)c2c1`?
VLA-4 inh: inactive; Efflux pump mplx: inactive; Bfl-1 A1 inh: inactive; Mot1-301 SUMO: inactive; AHR act: inactive; ALR H2O2 inh: inconclusive

Results for Cn1c(/C(C#N)=C(\O)c2ccc(Br)s2)nc2ccccc21 ?
VLA-4 inh: inactive; Efflux pump mplx: inactive; Bfl-1 A1 inh: inactive; Mot1-301 SUMO: inactive; AHR act: 52; ALR H2O2 inh: inactive

Results for Clc1ccc2[nH]c3c(c2c1)CCc1cn[nH]c1-3 ?
VLA-4 inh: inactive; Efflux pump mplx: inactive; Bfl-1 A1 inh: inactive; Mot1-301 SUMO: inactive; AHR act: 96; ALR H2O2 inh: 99

What do the screens show for `C=CCNC(=S)N/N=C/c1ccc(-c2cc(Cl)ccc2Cl)o1`?
VLA-4 inh: inactive; Efflux pump mplx: inactive; Bfl-1 A1 inh: inactive; Mot1-301 SUMO: inactive; AHR act: inactive; ALR H2O2 inh: inactive

What do the screens show for `O=C(NCCCN1CCOCC1)c1cc(-c2ccc(Br)cc2)nc2ccccc12`?
VLA-4 inh: inactive; Efflux pump mplx: inactive; Bfl-1 A1 inh: inactive; Mot1-301 SUMO: inactive; AHR act: 75

What do the screens show for `Cc1cc(C)n2nc(SCC(=O)Nc3ccc(F)cc3[N+](=O)[O-])nc2n1`?
VLA-4 inh: inactive; Efflux pump mplx: inactive; Bfl-1 A1 inh: inactive; Mot1-301 SUMO: inactive; AHR act: inactive
